Source: PubChem
Rows were chosen to be rich in hits. Some 1.5% of all compounds tested hit in one or more screens of this group.
CRFR2-BP ag: agonists of human CRF-binding protein/CRF-R2 receptor complex | AID 588473 | HEK293 CRF-R2/CRF-BP, calcium dye fluorescence (FLIPR); percent of saturating CRF peptide response | hit rate 0.46% among 350,000 | activation, % at 13.2 µM;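 active = activation of at least 50%, plus an integration ratio under a set limit after plate pattern correction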
RTF Ca sens act: cardiac RTF calcium sensitization. AID 493008. P19429+P45379. activation, % at 7.2 µM. hit rate 0.24% among 340,000. IANBD-labeled TnC RTF fluorescence at EC20 calcium; 0% EC20 calcium, 100% full calcium;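 active = activation above the mean over all tested compounds plus 3 SD, cut at about 30% in these data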;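 note: rise in fluorescence read as greater calcium sensitivity of cardiac thin filaments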
IDE cell inh: cellular human IDE inhibition | HEK cells, FAbetaB cleavage, fluorescence polarization | P14735 | inhibition, % at 5.59 µM | hit rate 0.41% among 320,000 | AID 434962;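 active = percent inhibition above the average of all tested compounds plus 3 SD, set per screening campaign, cut at about 16% in these data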;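 note: IDE supplied by intact live HEK cells; FP after avidin binding of uncleaved biotin substrate so inhibition keeps polarization high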
CRFBP-R2 block: blocks CRF-induced signaling of the CRF-BP/CRF-R2 complex; HEK293 CRF-R2/CRF-BP, CRF-induced calcium fluorescence; inhibition, % at 11.8 µM; hit rate 0.59% among 350,000; AID 588475;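 active = inhibition of the ligand-induced calcium signal above about 50% at the single tested concentration, limit read from the data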
IDE cell activ: IDE (human) activation, cell-based | AID 493087 | activation, % at 5.96 µM | HEK cells, FAbeta-B cleavage, fluorescence polarization; 0% vehicle, 100% cell-free pure enzyme wells | hit rate 0.073% among 340,000;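 active = activation above the mean of all tested compounds plus 3 SD, set per screening campaign, cut at about 17% in these data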
Cardiac RTF inh: cardiac RTF calcium desensitization | P19429+P45379 | IANBD-labeled cardiac RTF, Ca2+ fluorescence | inhibition, % at 7.15 µM | hit rate 0.12% among 340,000;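 active = inhibition above the mean inhibition of all tested compounds plus 3 SD, cut at about 17% in these data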;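 note: assay run at fixed EC70 calcium of 1.6 mM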
IDE inh confirm: cellular human IDE inhibition, confirmation | shares compounds with IDE cell inh | HEK cells, FAbetaB cleavage, fluorescence polarization | inhibition, % at 5.59 µM | hit rate 51% among 1,200 | AID 435028;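 active = mean inhibition across triplicate wells above the cutoff set by the earlier primary insulin-degrading enzyme screen, cut at about 16% in these data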
HEK293 tox: kills HEK cells in IDE inhibitor counter-screen. shares compounds with IDE cell inh. HEK293 cytotoxicity, ATP luminescence. inhibition, % at 5.59 µM. hit rate 28% among 1,200. AID 449730; in the data active = inhibition above about 22%
Of the large screens only hits and unclear results are named; the others gave an inactive call (follow-up assays come after a bar, where shown).

COc1cc(/C=C/C(O)=C/C(=O)/C=C/c2ccc(O)cc2)ccc1O	CRFR2-BP ag 113, IDE cell inh 44 | IDE inh confirm 109 | HEK293 tox inactive
COc1cccc(C(=O)Nc2cccc(-c3nnc(-c4ccccc4)o3)c2)c1	IDE cell inh 17 | IDE inh confirm inactive | HEK293 tox inactive
CCOc1cc(/C=C2\SC(=S)N(NS(=O)(=O)c3ccccc3)C2=O)ccc1O	IDE cell inh 39 | IDE inh confirm 109 | HEK293 tox inactive
Clc1ccccc1CN1CCN(/N=C/C=C/c2ccco2)CC1	none
CCSc1cc(C2C(C(=O)OC)=C(C)NC3=C2C(=O)CCC3)c(C)o1 (stereo unspecified)	none
COc1ccccc1CN1C[C@@H]2C[C@@H](c3cccc(O)c3)N3CCC[C@@]23C1=O	none
Cc1ccc(/C=C2\SC(=S)N(c3cccnc3)C2=O)cc1	none
CC[n+]1ccccc1/C=C/c1ccc(N(C)C)cc1	none (no result: IDE cell inh)
COc1cc(/C=C2\SC(=S)N(Nc3ccccc3)C2=O)ccc1O	IDE cell inh 128 | IDE inh confirm 142 | HEK293 tox inactive
O=C(O)C1c2ccccc2C(=O)N(Cc2ccc(F)cc2)C1c1ccncc1 (stereo unspecified)	IDE cell inh 16 (no result: RTF Ca sens act, IDE cell activ, Cardiac RTF inh) | IDE inh confirm inactive | HEK293 tox inactive
Nc1c(C(=O)N/N=C/c2ccc(Cl)cc2)cnn1-c1ccccc1	IDE cell inh 18 | IDE inh confirm inactive | HEK293 tox inactive
Cc1occc1C(=O)N/N=C/c1ccc(-c2ccccc2)cc1	IDE cell inh 16 | IDE inh confirm inactive | HEK293 tox 65
O=C(Nc1ccc(C(=O)OC[C@@H]2CCCN3CCCC[C@H]23)cc1)c1cccc(Br)c1	IDE cell inh 32 | IDE inh confirm inactive | HEK293 tox inactive
CC[n+]1ccc(/C=C/c2c[nH]c3ccccc23)cc1	CRFR2-BP ag 61, RTF Ca sens act 102, IDE cell inh 24 | IDE inh confirm 41 | HEK293 tox 71
CCOc1ccc(-c2c(=O)n(O)c3ccccc3[n+]2[O-])cc1	none
Cc1nc(NC(=O)/C=C/c2ccc(C(C)(C)C)cc2)sc1C(=O)N(C)C	none
N#CC1=C(N)SC(N)=C(C#N)C1c1cccc(O)c1	IDE cell inh 20 | IDE inh confirm inactive | HEK293 tox inactive
CC(C(=O)OCC(=O)Nc1cccc(S(=O)(=O)N(C)C)c1)N1C(=O)c2ccccc2C1=O (stereo unspecified)	none
O=C1CC(c2ccccc2)CC(O)=C1C=NCCN1CCN(Cc2ccccc2)CC1 (stereo unspecified)	none
COc1cc(/C=N/NC(=O)c2ccc(-c3ccccc3)cc2)cc(OC)c1OC	IDE cell inh 21 | IDE inh confirm inactive | HEK293 tox inactive
COc1ccc(NC(=S)N2CCC(C(O)(c3ccccc3)c3ccccc3)CC2)cc1	none
COc1cc(/C=C2\SC(=O)N(CC(=O)Nc3ccccc3F)C2=O)cc(Cl)c1O	CRFR2-BP ag 169, IDE cell inh 48 | IDE inh confirm 96 | HEK293 tox inactive
O=S(=O)(c1cccc(NC(=S)N2CCN(c3ccccc3)CC2)c1)C(F)F	IDE cell inh 19 | IDE inh confirm inactive | HEK293 tox inactive
O=C(COC(=O)c1nn(-c2ccccc2C(F)(F)F)cc1O)c1ccc(OC(F)F)cc1	none
S=c1[nH]nc(-c2cc(-c3ccccc3)n[nH]2)n1/N=C/C=C/c1ccco1	none (no result: RTF Ca sens act, IDE cell activ, Cardiac RTF inh)
Brc1ccc(OCc2ccccc2)c(CNCc2ccncc2)c1	none
COc1cc(/C=C2\SC(=S)N(C(Cc3ccccc3)C(=O)O)C2=O)ccc1O (stereo unspecified)	IDE cell inh 46 | IDE inh confirm 109 | HEK293 tox inactive
O=[N+]([O-])c1ccc(N=Cc2sc3ccccc3c2O)cc1	IDE cell inh 17 | IDE inh confirm inactive | HEK293 tox inactive
CCN(CC)c1ccc(/C=C2/C(=O)c3ccc(C(=O)O)cc3C2=O)cc1	CRFR2-BP ag 215, RTF Ca sens act 78, IDE cell inh 138 | IDE inh confirm 26 | HEK293 tox inactive
COc1cc(/C=C2/SC(=S)N(CC3CCCO3)C2=O)ccc1O (stereo unspecified)	CRFR2-BP ag 151, IDE cell inh 108 | IDE inh confirm 175 | HEK293 tox inactive
O=C(O)c1c(Cl)cccc1Cl	none
COc1cccc(/C=C2\SC(=S)N(C(C(=O)O)c3ccccc3)C2=O)c1OC (stereo unspecified)	none
COCCC(=O)Nc1c(-c2ccccc2)c2cc(Br)ccc2[nH]c1=O	none
Cc1[nH]c2ccccc2c1SCC(=O)O	none
COc1cccc(NC(=O)N2CCN(c3cccc(C)c3C)CC2)c1	IDE cell inh 16 | IDE inh confirm inactive | HEK293 tox inactive
CCOc1cc(/C=C2\SC(=S)N(Nc3ccccc3)C2=O)ccc1O	IDE cell inh 53 | IDE inh confirm 128 | HEK293 tox inactive
Cc1ccc(NC(=O)CSCC(=O)OC(C)C(=O)Nc2ccccc2C)cc1 (stereo unspecified)	none (no result: IDE cell inh)
O=C(O)CC(c1ccccc1)N1C(=O)c2cccc([N+](=O)[O-])c2C1=O (stereo unspecified)	none
CN1CCN(C2=C(Cl)C(=O)C(c3cnc(N4CCCCC4)s3)=C(Cl)C2=O)CC1	IDE cell inh 23 | IDE inh confirm inactive | HEK293 tox 119
CN(CC(=O)Nc1c(Cl)cccc1Cl)CC(=O)N1CCc2ccccc21	none (no result: RTF Ca sens act, IDE cell inh, IDE cell activ, Cardiac RTF inh)
C/C(=N\NC(=O)c1c(-c2ccccc2Cl)noc1C)c1cccc(NC(=O)C(C)C)c1	none
CC(NC(=O)CSc1nc(=O)cc(N)n1CCc1ccccc1)c1ccccc1 (stereo unspecified)	none
Cc1ccsc1C(=O)OCC(=O)N1C(C)CCCC1C (stereo unspecified)	none
COc1cccc(NC(=O)N2CCN(c3nc(-c4cccc(OC)c4)cs3)CC2)c1	IDE cell inh 19 | IDE inh confirm inactive | HEK293 tox 30
COc1cc(C2C(C(=O)c3ccc(C)o3)=C(O)C(=O)N2c2cc(C)on2)cc(Br)c1O (stereo unspecified)	none
CCOC(=O)N1CCN(C(=O)c2cccn3c(=O)c4cc(Cl)ccc4nc23)CC1	IDE cell inh 16 | IDE inh confirm inactive | HEK293 tox inactive
Cc1c(C(=O)O)sc(S(=O)(=O)N2CCN(C(=O)Cc3ccccc3)CC2)c1C(=O)O	none (no result: IDE cell inh)
COCCn1c(SCC(=O)N2CCCCC2)nc2c(c1=O)SCC2	none
O=C(CCCOc1ccc(Cl)cc1Cl)NCc1ccncc1	IDE cell inh 24 | IDE inh confirm inactive | HEK293 tox inactive
O=c1c(Cl)c(NCc2ccccc2Cl)cnn1C12CC3CC(CC(C3)C1)C2	IDE cell inh 34 | IDE inh confirm 19 | HEK293 tox 40
